What all share (experiment): PBM binding z-score (relative to random genomic background probes); higher = stronger binding; sequences stand for … in GC…GCGATTGACAGCGTAGAATGAAGG
The subject of assay [1] is FXR:RXRa (NR concentration 270 nM, RXRa partner concentration 90 nM). In outline: (§1)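 Custom Agilent 4×180K protein-binding microarrays carried double-stranded probes. Their 34-nt variable regions held direct-repeat seeds, single-nucleotide variants, half-site ablations and random human genomic background sequences. Arrays were incubated 1 h with ligand-free nuclear receptor dimers in PBS pH 7.4, 2% milk, 0.02% Triton X-100, 1 mM DTT, 0.2 mg/mL BSA and 0.4 mg/ml salmon testes DNA. Antibodies against each partner (one per run) detected binding, and scanned fluorescence was regression-normalized. Binding z-scores use random background probes as reference.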

In assay [2] the test system is LXRa:RXRa (NR concentration 270 nM, RXRa partner concentration 90 nM). In short, it runs like this:
as §1

Assay [3] relates to LXRa homodimer (NR concentration 270 nM). In outline: as §1
In assay [4] the test system is LXRb:RXRa (NR concentration 270 nM, RXRa partner concentration 90 nM). In outline:
as §1

For assay [5], the system named is LXRb homodimer (NR concentration 270 nM). In outline: as §1
Assay [6] has as its system PPARa:RXRa (NR concentration 270 nM, RXRa partner concentration 90 nM). In short, it runs like this: as §1
In assay [7] the test system is PPARg:RXRa (NR concentration 180 nM, RXRa partner concentration 90 nM). In short, it runs like this: as §1
For assay [8], the system named is PPARg:RXRa 270nM:90nM, anti-RXR (NR concentration 270 nM, RXRa partner concentration 90 nM). In short, it runs like this: as §1
The test system of assay [9] is PPARg:RXRa 30nM:10nM, anti-RXR (NR concentration 30 nM, RXRa partner concentration 10 nM). In outline:
as §1

Assay [10] deals with PPARg:RXRa 90nM:30nM, anti-RXR (NR concentration 90 nM, RXRa partner concentration 30 nM). In short, it runs like this: as §1
Assay [11] relates to PPARg:RXRa DBDmut IVT, anti-RXR (DBD mutation: RXRa K156A/R161A, NR concentration 270 nM, RXRa partner concentration 90 nM). In short, it runs like this: as §1
Assay [12] has as its system PPARg:RXRa IVT, anti-PPARg (NR concentration 270 nM, RXRa partner concentration 90 nM). In short, it runs like this: as §1
Assay [13] has as its system PPARg DBDmut:RXRa IVT, anti-PPARg (DBD mutation: PPARg1 K132A/R137A, NR concentration 270 nM, RXRa partner concentration 90 nM). In short, it runs like this: as §1
Assay [14] has as its system PPARg DBDmut IVT, anti-PPARg (DBD mutation: PPARg1 K132A/R137A, NR concentration 270 nM). In short, it runs like this: as §1
The subject of assay [15] is PPARg homodimer (NR concentration 180 nM). In short, it runs like this: as §1
For assay [16], the system named is PXR:RXRa (NR concentration 270 nM, RXRa partner concentration 90 nM). In outline:
as §1

For assay [17], the system named is PXR homodimer (NR concentration 270 nM). In outline: as §1
Assay [18] relates to RARa:RXR (NR concentration 270 nM, RXRa partner concentration 90 nM). In outline: as §1
Assay [19] concerns RARa homodimer (NR concentration 270 nM). In outline:
as §1

Assay [20] has as its system RARb:RXRa (NR concentration 270 nM, RXRa partner concentration 90 nM). In short, it runs like this: as §1

The results in this text go back to the supplement of paper PMC6555819.

For the sequence ACTCTTAGTTGAGACGAGGGCAACCGATAGGTTG, the PBM binding z-score in assay [1] is 0.56; in assay [2], -0.132; in assay [3], -0.317; in assay [4], 0.037; in [5], -0.519; in assay [6] it was 0.348. For the same sequence, the PBM binding z-score was 0.499 in assay [7]; -0.0707 in assay [8]; -0.348 in assay [9]; -0.0252 in [10]; -0.123 in assay [11]; 0.386 in [12]. In addition, the PBM binding z-score in assay [13] was -0.0171; in assay [14], 0.118; in assay [15], -0.417; in assay [16], 1.34; in assay [17], -0.122; in assay [18] it was 0.668. The figures for the PBM binding z-score in [19] and in assay [20] were -0.22 and 0.939, respectively.
With GCTCGGAGGACAAGGTCAGAGGTTTGTCCGTAGA, the PBM binding z-score was 1.77 in [1]; 1.52 in assay [2]; -0.501 in assay [3]; 1.28 in assay [4]; -0.78 in assay [5]; 2.39 in assay [6]. Moreover, the PBM binding z-score was 1.75 in assay [7]; 2.59 in assay [8]; 0.214 in assay [9]; 2.08 in [10]; -0.0469 in assay [11]; 1.09 in assay [12]. Besides, the PBM binding z-score in [13] was -1.25; in assay [14], -0.886; in [15], 0.801; in assay [16], 1.78; in assay [17], -0.0547; in [18], 2.19. The results for the PBM binding z-score in assay [19] and in assay [20] were -0.638 and 3.47, respectively.
CAAGACAGGTGAGAAGGTAACTCAGCCTCGATTA: the PBM binding z-score in assay [1] was 0.353; in assay [2], 0.452; in assay [3] it was -0.0734; in [4] it was 0.183; in [5], 0.194; in assay [6] it was 0.791. Also, the PBM binding z-score in assay [7] was 0.815; in assay [8], 0.902; in [9] it was 0.302; in assay [10], 0.808; in assay [11], 0.761; in assay [12], 1.21. Moreover, the PBM binding z-score in assay [13] is -0.174; in assay [14], -0.268; in [15], 0.64; in assay [16] it was 0.215; in assay [17], 0.678; in [18], 0.355. In addition, the PBM binding z-score was determined as 0.384 in [19] and 0.867 in assay [20].
CGTTACGGGTCACGAGGTTATAGCACGACGAGCG: the PBM binding z-score in assay [1] was 6.83; in assay [2] it was 4.97; in assay [3], 0.389; in assay [4], 4.23; in [5] it was -0.0926; in assay [6], 6.15. Moreover, the PBM binding z-score in assay [7] stood at 6.94; in assay [8] it was 6.69; in assay [9] it was 2.7; in assay [10] it was 5.8; in assay [11], 4.5; in assay [12], 5.57. Further, the PBM binding z-score in [13] was 1.39; in [14], 0.539; in [15], 1.92; in assay [16] it was 4.65; in assay [17], 0.178; in [18], 5.93. Moreover, the PBM binding z-score in [19] was 0.803; in assay [20], 4.56.
On to CGTACTAGGTCAAGGACAGTGAATCTCCGCACGC, for which the PBM binding z-score in [1] came out at 3.26; in assay [2], 2.36; in [3] it was 0.318; in [4], 1.61; in [5], 0.134; in assay [6] it was 3.93. Also, the PBM binding z-score in [7] was determined as 6.37; in [8], 5.52; in assay [9], 2.99; in [10] it was 4.86; in assay [11] it was 7.55; in assay [12], 7.47. Besides, the PBM binding z-score was determined as 2.25 in assay [13]; 1.3 in [14]; 2.34 in [15]; 1.19 in assay [16]; 0.03 in assay [17]; 2 in assay [18]. Besides, the results for the PBM binding z-score in assay [19] and in [20] were 1.16 and 4, respectively.
Take CCTAGTCGGTCAGGAGGTCACACACCGGATATGA: the PBM binding z-score in [1] stood at 3.96; in [2], 4; in [3], 2.81; in [4] it was 3.49; in [5], 0.605; in assay [6], 4.55. The PBM binding z-score in [7] was found to be 4.89; in assay [8] it was 5.09; in assay [9], 3.26; in assay [10], 4.26; in [11], 2.85; in assay [12] it was 4.85. The PBM binding z-score in assay [13] worked out at 0.312; in [14], 0.324; in assay [15] it was 4.25; in assay [16], 4.34; in assay [17] it was 1.2; in [18], 5.23. Besides, the PBM binding z-score in [19] amounted to 2.27; in assay [20] it was 4.25.
